Rows were chosen to be rich in hits. Some 11% of all compounds tested hit in one or more screens of this group.
Sm TGR inh = inhibitors of Schistosoma mansoni thioredoxin glutathione reductase. purified TGR, DTNB reduction, TNB absorbance 405 nm. Potency, µM (series often up to 114 µM), for the others: top-dose activity change, negative = inhibition, usual class: inhibitors. hit rate 3% among 360,000; further: on the % scale 0 is the no-effect control and ±100 the full control effect; nearly all actives have a fitted effect of over 60% in size
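TGR 20 nM + NADPH 100 uM (dispensed conc.), cpd preinc 15 min RT; start with NADPH (500 uM addition) then DTNB (15 mM addition). Kinetic TNB absorbance, 405 nm filter. Four-parameter Hill fit across titration.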
Pf growth 96h = P. falciparum growth inhibition at 96 hours. P. falciparum luciferase reporter growth, 96 h. Potency, µM (series often up to 28.7 µM), for inactives: at the top dose activity change, negative = inhibition, actives largely listed as inhibitors. hit rate 6.9% among 320,000. AID 504834; further: on the % scale 0 is the no-effect control and ±100 the full control effect
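Parasite growth measured via integrated firefly luciferase reporter in P. falciparum. Infected erythrocytes at 2% hematocrit, 0.05% parasitemia final were treated 96 hours at 37 C under 5% CO2, and luminescence was read.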
NS1 function inh = blocks influenza NS1 protein function; Potency, µM (series often up to 46.1 µM), for the others: at the top dose activity, positive = more growth; hit rate 0.4% among 270,000; calls by dose curve; further: actives are rising curves; nearly all actives have a fitted effect of over 50% in size
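Read-out: OD600 growth recovery of NS1-expressing budding yeast. Cells grown overnight at 30C in -URA glucose medium, washed, resuspended and diluted 1:100 in 2% galactose assay medium, pH 6.0. Same strain lacking NS1 served as positive control.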
AMA1-RON2 inh = AMA1-RON2 (P. falciparum) interaction inhibition; AlphaScreen AMA1-biotinylated RON2 peptide binding; hit rate 0.2% among 360,000; Potency, µM (titrated, usually from 58.2 µM), for the others: at the top dose activity change, negative = inhibition, usual class: inhibitors;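 further: 0% = vehicle wells and -100% = peptide control; nearly all actives have a fitted effect of over 45% in size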
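AMA1 (3D7) with his tag at 25 nM final met compounds first, then biotinylated RON2 peptide at 25 nM; detection used donor plus acceptor beads, 10 µg/mL apiece, read by AlphaScreen after 30 min at room temperature.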
Pf growth 48h = inhibits P. falciparum growth in the first generation, 48 h; hit rate 5.9% among 310,000; Potency, µM (top dose mostly 28.7 µM), for inactives: at the top dose activity change, negative = inhibition, hits mostly inhibitors; P. falciparum luciferase growth in erythrocytes, 48 h; further: on the % scale 0 is the no-effect control and ±100 the full control effect
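Firefly luciferase activity from engineered P. falciparum reports growth; inhibitors lower the luminescent signal. Cultures contained 2% hematocrit erythrocytes at 0.1% final parasitemia.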
Active calls of the source: *; ? = inconclusive; . = no result given; [ ] = remark or other dose. Unless noted, the call rests on the fitted dose curve; in most records, active means well fitted curve in the direction sought with a large enough effect; inconclusive means small, poorly fitted or top-dose-only effect, or another doubt; inactive means no such curve, though single readings can be large; an effect the other way counts as inactive or inconclusive. Potency means the concentration at half of the fitted maximal effect.

SMILES	Sm TGR inh	Pf growth 96h	NS1 function inh	AMA1-RON2 inh	Pf growth 48h
Cc1ccc(-n2cc(C(=O)Oc3cccc(C)c3)c3ccccc3c2=O)cc1	7%	.	.	.	.
Cc1cccc(C)c1NC(=S)NC1CCCCC1	-4%	10µM*	-30%	-13%	-21%
Cc1ccc(CNC(=O)CSc2ccc(-c3ccco3)nn2)cc1	?	12%	-9%	-5%	14%
Cc1cc(C)c2[nH]c(=O)c(C(c3nnnn3C3CCCC3)N3CCOCC3)cc2c1 (centres undefined)	-11%	?	-6%	.	3%
CCOC(=O)/C(C(=Nc1ccccc1)Nc1ccccc1)=C(\C)O	-1%	10µM*	13%	7%	-1%
Cc1ccc2oc(=O)c3cc(C(=O)Nc4cccc(C#N)c4)sc3c2c1	2%	.	.	.	.
COC(=O)CNC(c1ccccc1Cl)c1cc(Br)ccc1NS(=O)(=O)c1ccc(C)cc1 (centres undefined)	-3%	-10%	4%	46%	3.3µM*
CCOC(=O)c1c(CSc2ccc(C)cc2)n(C)c2cc(Br)c(O)c(CN(C)C)c12	-11%	10%	12%	0%	4.1µM*
Cc1cc(C)nc(NC(=NCCc2c[nH]c3ccccc23)NC(=O)C(C)(C)C)n1	5%	4.7µM*	2%	5%	10µM*
O=C(CSC1=NS(=O)(=O)c2ccccc2N1)N1CCCCC1	-4%	40%	.	-5%	17%
COc1ccc(Cc2nc3ccccc3n2Cc2ccccc2C)cc1	1%	.	.	.	.
COc1ccc(CC(=O)Nc2c3c(nn2-c2cccc(C)c2C)CS(=O)C3)cc1OC (centres undefined)	3%	2.6µM*	-7%	20%	16%
Cc1cc(-c2ccccc2)nc(N/N=C/c2ccc(O)cc2)n1	0%	?	.	79%	?
Cc1ccc(CNC(=O)C2CCN(S(=O)(=O)c3cccs3)CC2)o1	5.6µM*	87%	4%	3%	?
O=C(NCc1cccnc1)c1cc(C2CCCCN2C(=O)c2cccs2)on1 (centres undefined)	.	.	.	-12%	.
O=C(CNC(=S)N(Cc1ccccc1Cl)C1CCCC1)NCCN1CCOCC1	-6%	38%	.	8%	10µM*
CCn1nnnc1SCC(=O)Nc1ccc(OC)cc1	5%	15µM*	8%	14%	24%
Cc1ccc(S(=O)(=O)N2CCOCC2)cc1C(=O)OC1CCOC1=O (centres undefined)	-4%	22%	.	-4%	31%
CCOC(=O)c1[nH]c(C)c(CN(CCc2ccccc2)C(=O)CCC(=O)O)c1C	7%	4.1µM*	16%	-9%	-35%
CC(C)C[C@H]1C(=O)N2CCCC2[C@]2(O)O[C@](NC(=O)[C@@H]3C=C4c5cccc6[nH]cc(c56)CC4N(C)C3)(C(C)C)C(=O)N12 (some centres undefined)	10µM*	2.3µM*	30%	1%	2.6µM*
CCOC(=O)N(C)c1c(CC)nc2c(OCCOc3ccccc3)cccn12	.	.	.	18%	.
O=C(CN1C(=O)CCSc2ccc(S(=O)(=O)N3CCOCC3)cc21)Nc1cccc(F)c1	-19%	5%	5%	-2%	?
O=C(NC1CCCC1)C(c1ccncc1)N(Cc1ccco1)C(=O)c1ccc(-c2ccccc2)[nH]1 (centres undefined)	28µM*	67%[5.75 µM]	.	-24%	?
CC(CCc1ccccc1)NCC#N (centres undefined)	-3%	10%	0%	-11%	-5%
COc1ccc(NC(=S)N2CCC(c3nc4ccccc4o3)CC2)c(OC)c1	-10%	-1%	.	-8%	14%
SMILES	Sm TGR inh	Pf growth 96h	NS1 function inh	AMA1-RON2 inh	Pf growth 48h
CNC(=O)C1CCC(Cn2c(=O)c3sccc3n(CC(=O)Nc3cc(C)cc(C)c3)c2=O)CC1 (centres undefined)	-3%	.	.	.	.
CC(C)CN1C(=O)c2ccc(NC(=O)c3cccs3)cc2C1=O	13%	.	-82%	-2%	8.3µM*
COc1ccc(Nc2nc(-c3sc(NC(C)=O)nc3C)cs2)cc1	?	10µM*	16%	.	.
CN(C)Cc1ccc(C(C)(C)C)cc1-c1cc(C(C)(C)C)ccc1CN(C)C	.	.	-8%	.	.
CC1CCc2nn(CC(=O)NC3CCCC(C)C3C)cc2C1 (centres undefined)	4%	0.37µM*	-39%	2%	7%
Cc1cc(Br)c(NC(=O)CCl)c(Br)c1	32µM*	?	?	-4%	-40%
CC(=O)c1cc(F)ccc1OCC(=O)N1CCN(c2ccc(F)cc2)CC1	-4%	-25%	-2%	-2%	4.1µM*
O=C(NC1CCCCC1)c1cc2ccccc2cc1O	-4%	1.9µM*	-8%	13%	5.2µM*
Cc1ccccc1CN(C)CC(=O)Nc1ccccc1Oc1ccccc1	-11%	?	-10%	-11%	-2%
O=C1NC(=O)N(Cc2ccc(F)cc2)C(=O)/C1=C\c1ccc([N+](=O)[O-])s1	2.2µM*	4%	-7%	-27%	-1%
CN(Cc1ccccc1)C(=O)CCC1CCN(S(C)(=O)=O)CC1	0%	12µM*	6%	0%	0%
O=C(OCCN1C(=O)c2cccc3c(N4CCOCC4)ccc(c23)C1=O)c1ccc(Cl)cc1	4%	12µM*	10%	8%	?
Cc1ccc(CC(=O)N2CCOCC2)cc1	-1%	-7%	6%	3%	2%
COc1ccc(Cn2nnnc2C(c2cc3ccc(OC)cc3[nH]c2=O)N2CCC(C)CC2)cc1 (centres undefined)	28µM*	9.3µM*	6%	-3%	.
COc1cc([N+](=O)[O-])ccc1N1C(=O)C2C3C=CC(C4CC34)C2C1=O (centres undefined)	45µM*	-4%	.	-5%	55%
COc1ccccc1NC(=S)NC1CCCCC1	6%	9.3µM*	-16%	-1%	9%
Cc1ccc(C)c(CN2CCC(n3nnc4cc(F)ccc43)CC2)c1	6%	13µM*	1%	-5%	8.3µM*
COc1cc(C)ccc1S(=O)(=O)N1CCCCCC1	5%	23%	-8%	-8%	-9%
CCC(=O)N1CCc2cc(Br)cc(S(=O)(=O)N3CCCC(C(=O)O)C3)c21 (centres undefined)	-5%	26%	5%	-4%	-11%
N#Cc1ccc(C23CC4(C2)[C@H](CN(Cc2ccc(-c5ccccc5)cc2)[C@@H]4c2ccccc2)C3c2ccccc2)cc1 (some centres undefined)	-27%	?	5%	-4%	2%
O=c1cc(CSc2n[nH]c(=O)n2C2CC2)c2ccc(O)cc2o1	-2%	22%	1%	-6%	16%
CC(C)(CNC(=O)C1c2ccccc2-c2ccccc21)N1CCOCC1	0%	-13%	-1%	-10%	?
O=C(Cn1nc(-c2ccccc2)nc(Cc2ccccc2)c1=O)Nc1ccccc1	-3%	.	.	.	.
FC(F)(F)c1cccc(N2Cc3ccccc3C2)c1	-15%	46%	-13%	1%	13µM*
CC(C)N(CC(=O)Nc1ccc(Cl)cc1C(F)(F)F)C(=O)CCl	18µM*	-8%	.	1%	4%
Cc1cc(C)c2[nH]c(C)c(CN3CCCCCC3)c(=O)c2c1	7%	389%	2%	2%	5%

Assay outcomes from PubChem.
